Paper PMC7862700, “An all-to-all approach to the identification of sequence-specific readers for epigenetic DNA modifications on cytosine”

What was measured:
Assay in all cases: DAPPL (digital affinity profiling via proximity ligation, sequencing); 10 mM Tris-HCl pH 7.5, 50 mM NaCl, 1 mM DTT, 4% glycerol, room temperature, 30 min; GST-TFs on glutathione beads, 16-mer random dsDNA library, 0.1% formaldehyde crosslink after washing; high values mean tight binding
Settings in all cases: protein: recombinant; tags: N-terminal GST; dsDNA, one strand shown
ERF = target: T1, ERF (Homo sapiens, UniProt P50548 1-548)
T1 sequence: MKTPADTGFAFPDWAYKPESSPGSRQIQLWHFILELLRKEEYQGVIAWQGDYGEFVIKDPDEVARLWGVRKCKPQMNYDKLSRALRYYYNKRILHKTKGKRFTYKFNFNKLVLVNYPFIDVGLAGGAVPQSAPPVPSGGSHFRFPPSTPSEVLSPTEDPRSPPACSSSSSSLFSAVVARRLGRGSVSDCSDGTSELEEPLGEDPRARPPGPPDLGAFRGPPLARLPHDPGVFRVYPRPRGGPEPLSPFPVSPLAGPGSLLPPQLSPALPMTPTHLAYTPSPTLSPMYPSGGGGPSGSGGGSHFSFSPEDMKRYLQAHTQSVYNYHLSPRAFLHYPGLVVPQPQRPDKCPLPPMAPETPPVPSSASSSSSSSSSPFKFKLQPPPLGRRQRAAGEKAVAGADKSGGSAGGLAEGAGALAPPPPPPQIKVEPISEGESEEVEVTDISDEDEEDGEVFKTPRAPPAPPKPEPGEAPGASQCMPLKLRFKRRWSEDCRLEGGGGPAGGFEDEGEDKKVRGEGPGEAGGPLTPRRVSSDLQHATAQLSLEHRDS
Method in brief: (§1)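 Pools of DNA-barcoded human transcription factors, expressed in yeast as GST fusions on glutathione beads and combined with a tag-only sample, were incubated with 200 nmole of a 16-mer random double-stranded DNA library. Incubation took 30 min at room temperature in Tris/NaCl/DTT/glycerol buffer and was followed by washing, 0.1% formaldehyde crosslinking, proximity ligation (BsaI/T4 ligase, 1 h, 37 °C), PCR amplification and sequencing on an Illumina NextSeq500. Binding signal is the ratio of a hexamer's read frequency for a factor to its frequency for the tag-only sample.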

ETV3L = target: T2, ETV3L (Homo sapiens, UniProt Q6ZN32 1-361)
T2 sequence: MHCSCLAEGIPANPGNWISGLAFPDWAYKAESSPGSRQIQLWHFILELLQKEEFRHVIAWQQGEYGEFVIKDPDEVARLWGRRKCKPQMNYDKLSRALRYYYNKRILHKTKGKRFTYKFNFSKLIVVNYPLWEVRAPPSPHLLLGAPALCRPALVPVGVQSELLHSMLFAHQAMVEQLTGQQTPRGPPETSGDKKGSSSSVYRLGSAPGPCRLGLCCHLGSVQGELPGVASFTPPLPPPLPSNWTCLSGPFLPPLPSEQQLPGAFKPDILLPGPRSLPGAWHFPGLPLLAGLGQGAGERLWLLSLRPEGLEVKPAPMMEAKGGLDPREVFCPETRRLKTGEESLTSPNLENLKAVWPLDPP
Method in brief: as §1

ETS2 = target: T3, ETS2 (Homo sapiens, UniProt P15036 1-469)
T3 sequence: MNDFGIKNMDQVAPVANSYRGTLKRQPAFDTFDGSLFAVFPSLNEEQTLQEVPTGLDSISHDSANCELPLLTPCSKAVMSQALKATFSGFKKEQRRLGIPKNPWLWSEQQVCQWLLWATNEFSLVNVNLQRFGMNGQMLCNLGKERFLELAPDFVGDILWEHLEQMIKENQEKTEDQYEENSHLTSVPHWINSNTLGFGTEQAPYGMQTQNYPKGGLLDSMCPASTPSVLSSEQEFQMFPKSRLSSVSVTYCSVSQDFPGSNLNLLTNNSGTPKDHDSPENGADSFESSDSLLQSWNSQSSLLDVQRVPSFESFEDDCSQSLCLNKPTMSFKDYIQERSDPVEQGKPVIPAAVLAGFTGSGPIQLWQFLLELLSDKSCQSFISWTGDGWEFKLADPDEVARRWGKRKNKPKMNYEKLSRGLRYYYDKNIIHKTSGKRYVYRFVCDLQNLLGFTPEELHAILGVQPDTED
Method in brief: as §1

SPDEF = target: T4, SPDEF (Homo sapiens, UniProt O95238 1-335)
T4 sequence: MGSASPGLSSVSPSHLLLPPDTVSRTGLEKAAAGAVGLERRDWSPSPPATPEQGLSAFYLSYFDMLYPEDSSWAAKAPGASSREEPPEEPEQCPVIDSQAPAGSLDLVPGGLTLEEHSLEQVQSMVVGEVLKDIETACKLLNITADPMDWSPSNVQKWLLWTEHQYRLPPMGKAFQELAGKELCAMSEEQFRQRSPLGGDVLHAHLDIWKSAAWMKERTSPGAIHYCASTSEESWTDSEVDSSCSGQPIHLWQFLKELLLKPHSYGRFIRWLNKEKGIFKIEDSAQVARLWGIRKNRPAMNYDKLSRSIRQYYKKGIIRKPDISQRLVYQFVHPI
Method in brief: as §1

ETV7 = target: T5, ETV7 (Homo sapiens, UniProt Q9Y603 1-341)
T5 sequence: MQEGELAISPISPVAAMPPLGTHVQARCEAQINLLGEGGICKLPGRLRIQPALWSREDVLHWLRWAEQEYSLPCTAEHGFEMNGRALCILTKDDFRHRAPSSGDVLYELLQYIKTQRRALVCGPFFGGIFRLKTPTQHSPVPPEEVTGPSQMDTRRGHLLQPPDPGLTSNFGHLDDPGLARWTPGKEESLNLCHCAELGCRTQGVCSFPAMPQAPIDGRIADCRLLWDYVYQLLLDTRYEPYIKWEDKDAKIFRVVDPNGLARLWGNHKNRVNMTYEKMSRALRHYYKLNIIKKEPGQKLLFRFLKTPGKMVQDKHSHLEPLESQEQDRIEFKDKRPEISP
Method in brief: as §1

ELF5 = target: T6, ELF5 (Homo sapiens, UniProt Q9UKW6-2 1-255)
T6 sequence: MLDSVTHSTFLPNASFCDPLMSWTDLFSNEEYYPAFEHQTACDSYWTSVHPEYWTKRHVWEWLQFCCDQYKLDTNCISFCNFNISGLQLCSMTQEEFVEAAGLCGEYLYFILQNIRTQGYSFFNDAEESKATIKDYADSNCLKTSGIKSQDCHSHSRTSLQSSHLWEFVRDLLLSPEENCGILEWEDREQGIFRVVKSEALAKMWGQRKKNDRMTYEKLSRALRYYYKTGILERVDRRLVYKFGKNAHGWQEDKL
Method in brief: as §1

ETV3 = target: T7, ETV3 (Homo sapiens, UniProt P41162-2 1-143)
T7 sequence: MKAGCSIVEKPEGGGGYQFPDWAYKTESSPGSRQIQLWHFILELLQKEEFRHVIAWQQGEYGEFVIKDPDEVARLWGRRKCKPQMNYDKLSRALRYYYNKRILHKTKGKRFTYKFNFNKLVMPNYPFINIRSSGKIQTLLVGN
Method in brief: as §1

ETV6 = ETV6 (Homo sapiens, UniProt P41212 1-452)
Method in brief: as §1

ETV6, sequence (P41212 whole entry): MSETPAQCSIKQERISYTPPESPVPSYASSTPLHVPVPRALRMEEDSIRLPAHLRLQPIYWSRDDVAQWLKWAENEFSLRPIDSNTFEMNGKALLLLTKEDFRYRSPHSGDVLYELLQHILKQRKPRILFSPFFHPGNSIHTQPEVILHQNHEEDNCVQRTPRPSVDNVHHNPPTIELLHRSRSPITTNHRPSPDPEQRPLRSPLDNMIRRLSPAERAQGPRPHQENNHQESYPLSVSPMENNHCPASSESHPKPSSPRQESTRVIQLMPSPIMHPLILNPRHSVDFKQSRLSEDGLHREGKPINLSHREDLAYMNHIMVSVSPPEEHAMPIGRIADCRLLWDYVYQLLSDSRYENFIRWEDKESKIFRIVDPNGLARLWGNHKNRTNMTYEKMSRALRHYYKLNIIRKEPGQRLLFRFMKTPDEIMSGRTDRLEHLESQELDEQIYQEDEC

| Sequence | binding signal (ERF) | binding signal (ETV3L) | binding signal (ETS2) | binding signal (SPDEF) | binding signal (ETV7) | binding signal (ELF5) | binding signal (ETV3) | binding signal (ETV6) |
| --- | --- | --- | --- | --- | --- | --- | --- | --- |
| TACCCA | 1.18 fold enrichment (6-mer frequency, TF over GST control) | 1.06 fold enrichment (6-mer frequency, TF over GST control) | 1.17 fold enrichment (6-mer frequency, TF over GST control) | 1.09 fold enrichment (6-mer frequency, TF over GST control) | 1.07 fold enrichment (6-mer frequency, TF over GST control) | 1.09 fold enrichment (6-mer frequency, TF over GST control) | 1.06 fold enrichment (6-mer frequency, TF over GST control) | 1 fold enrichment (6-mer frequency, TF over GST control) |
| TGTTTA | 1.22 fold enrichment (6-mer frequency, TF over GST control) | 1.2 fold enrichment (6-mer frequency, TF over GST control) | 1.13 fold enrichment (6-mer frequency, TF over GST control) | 1.17 fold enrichment (6-mer frequency, TF over GST control) | 1.3 fold enrichment (6-mer frequency, TF over GST control) | 1.19 fold enrichment (6-mer frequency, TF over GST control) | 1.12 fold enrichment (6-mer frequency, TF over GST control) | 1.19 fold enrichment (6-mer frequency, TF over GST control) |
| TTGATC | 1.23 fold enrichment (6-mer frequency, TF over GST control) | 1.2 fold enrichment (6-mer frequency, TF over GST control) | 1.1 fold enrichment (6-mer frequency, TF over GST control) | 1.24 fold enrichment (6-mer frequency, TF over GST control) | 1.08 fold enrichment (6-mer frequency, TF over GST control) | 1.21 fold enrichment (6-mer frequency, TF over GST control) | 1.26 fold enrichment (6-mer frequency, TF over GST control) | 1.09 fold enrichment (6-mer frequency, TF over GST control) |
| GAACAC | 1.11 fold enrichment (6-mer frequency, TF over GST control) | 1.18 fold enrichment (6-mer frequency, TF over GST control) | 1.12 fold enrichment (6-mer frequency, TF over GST control) | 1.26 fold enrichment (6-mer frequency, TF over GST control) | 1.15 fold enrichment (6-mer frequency, TF over GST control) | 1.17 fold enrichment (6-mer frequency, TF over GST control) | 1.14 fold enrichment (6-mer frequency, TF over GST control) | 1.13 fold enrichment (6-mer frequency, TF over GST control) |
| CCTCAA | 1.32 fold enrichment (6-mer frequency, TF over GST control) | 1.58 fold enrichment (6-mer frequency, TF over GST control) | 1.39 fold enrichment (6-mer frequency, TF over GST control) | 1.38 fold enrichment (6-mer frequency, TF over GST control) | 1.27 fold enrichment (6-mer frequency, TF over GST control) | 1.52 fold enrichment (6-mer frequency, TF over GST control) | 1.48 fold enrichment (6-mer frequency, TF over GST control) | 1.42 fold enrichment (6-mer frequency, TF over GST control) |
| TATTGC | 1.31 fold enrichment (6-mer frequency, TF over GST control) | 1.4 fold enrichment (6-mer frequency, TF over GST control) | 1.36 fold enrichment (6-mer frequency, TF over GST control) | 1.31 fold enrichment (6-mer frequency, TF over GST control) | 1.36 fold enrichment (6-mer frequency, TF over GST control) | 1.27 fold enrichment (6-mer frequency, TF over GST control) | 1.41 fold enrichment (6-mer frequency, TF over GST control) | 1.38 fold enrichment (6-mer frequency, TF over GST control) |
